Screening results from PubChem.
Spn MK inh: S. pneumoniae mevalonate kinase inhibition | purified MK, PK/LDH-coupled NADH absorbance 340 nm | actives 0.48% (n = 65,000) | inhibition, % at 10 µM;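 active means ranked among the strongest by inhibition in the single 10 µM screen, a fixed top-ranked set picked for dose follow-up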
Spn PMK inh: S. pneumoniae PMK inhibition. purified PMK, PK/LDH-coupled NADH absorbance 340 nm. inhibition, % at 10 µM. actives 0.49% (n = 65,000);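 active means top-ranked compounds by inhibition in the single 10 µM screen, taking a fixed number of the strongest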;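 further: 0% = full reaction with DMSO carrier and 100% = background rate without enzyme reaction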
Autofluor 339: intrinsic fluorescence of library compounds, ex339/em460 – biochemical, MLSMR library, data from DPM-DC assay, artefact control, profiling panel; compound autofluorescence, ex339/em460 nm, NADH buffer; hits give high values; 1 = no-compound wells, NADH background; fluorescence fold increase at 10 µM; actives 5.5% (n = 65,000); AID 709;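 active means at 10 µM, mean starting fluorescence two-fold or more over control wells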;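 further: signal is the first read of a kinetic run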
NADH enzymes: inhibitors of enzymes used to reach an NAD/NADH endpoint. AID 774. actives 0.02% (n = 65,000). coupled PK/LDH NADH assays, four targets. IC50, µM (top dose mostly 10 µM), inactives show at the highest dose inhibition;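 active means single-dose screening hits from any of four coupled enzyme assays that gave an IC50 when retested across doses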;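 further: the DPM-DC format reads NADH fluorescence rather than 340 nm absorbance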
Abs 340nm: compound absorbs light at 340 nm; compound absorbance at 340 nm, fold over control; 65,000 tested, under 10 active; fold change at 10 µM;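 active means at 10 µM dose, initial 340 nm absorbance at least 2 fold that of control wells; inactive means change under 2 fold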;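 further: initial absorbance extrapolated from kinetic A340 decline of NADH oxidation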
DPM-DC inhibit: blocks S. pneumoniae diphosphomevalonate decarboxylase. purified DPM-DC, PK/LDH coupled NADH fluorescence. calls only at 10 µM. actives 0.49% (n = 65,000). AID 556;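 active means the 320 compounds with the highest percent inhibition in the single-dose primary screen, excluding strongly autofluorescent ones, cut at about 32% in these data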;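 further: kinetic rate of NADH fluorescence loss reporting ADP formed by the decarboxylase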
* = called active by the depositor; i = inactive; / = no result given; + = active, no number. A selection: hits, their analogues and other compounds. The true share with any hit is near 6.3%.

SMILES | Spn MK inh | Spn PMK inh | Autofluor 339 | NADH enzymes | Abs 340nm | DPM-DC inhibit
COc1ccc(OCCC(=O)Nc2cc(C)on2)cc1 | 15.0 | 14.0 | 1.11 | 10.0% | 1.07 | i
Cc1ccc(C2Nc3ccccc3-c3nc4ccccc4n32)o1 (stereo not given) | 10.0 | 0.0 | 2.45* | 1.0% | 1.05 | /
CCOCCCn1c(=N)c(C(=O)NCc2ccc3c(c2)OCO3)cc2c(=O)n3ccccc3nc21 | 1.0 | 10.0 | 1.51 | 4.0% | 1.06 | i
Clc1ccc(SCCn2ccnc2)cc1 | 41.0* | 0.0 | 1.02 | 4.0% | 0.99 | i
O=C(CN1CCCC1)N1CCCc2c1c(=O)oc1ccc(OCc3ccccc3)cc21 | 0.0 | 4.0 | 2.99* | 12.0% | 1.06 | +
COc1ccc(NS(=O)(=O)c2ccc3c(c2)Cc2ccccc2-3)cn1 | 1.0 | 0.0 | 1.13 | 0.0% | 1.04 | i
CS(=O)(=O)N1CCCC(C(=O)NCCc2ccccc2)C1 (stereo not given) | 7.0 | 1.0 | 1.11 | 3.0% | 1.03 | i
Cc1ccc(N2CCn3c2nc2c3c(=O)n(CCc3ccccc3)c(=O)n2C)cc1 | 9.0 | 18.0 | 2.39* | 10.0% | 1.03 | i
O=C1Nc2ccc(S(=O)(=O)NCCC3=CCCCC3)c3cccc1c23 | 5.0 | 8.0 | 3.61* | 7.0% | 1.04 | /
Cn1c(=O)c2ncn(CC(=O)Nc3ccc4oc(-c5cccc6ccccc56)nc4c3)c2n(C)c1=O | 8.0 | 3.0 | 3.69* | 6.0% | 1.1 | /
CC(=O)NC1Sc2ccccc2N=C1c1ccccc1 (stereo not given) | 12.0 | 8.0 | 1.02 | 10.0% | 1.04 | i
Cc1sc2ncn(CC(=O)NCCCC(=O)N3CCN(c4ncccn4)CC3)c(=O)c2c1C | 4.0 | 8.0 | 1.29 | 4.0% | 0.99 | i
COc1ccccc1NC(=O)NCCCN1CCN(c2cccc(Cl)c2)CC1 | 6.0 | 3.0 | 1.06 | 2.0% | 1.01 | i
CC1CCN(c2ccc(C(=O)O)cc2N)CC1 | 10.0 | 18.0 | 1.41 | 11.0% | 1.04 | i
O=C1CSC(c2cn(-c3ccccc3)nc2-c2cc3ccccc3oc2=O)N1Cc1ccco1 (stereo not given) | 7.0 | 14.0 | 5.02* | 11.0% | 1.02 | /
CC(C)NC(=O)c1ccc2c(c1)N(CC(=O)N1CCOCC1)C(=O)C(C)(C)O2 | 0.0 | 12.0 | 1.06 | 4.0% | 1 | i
Cc1c(C(=O)COC(C)(C)C)[nH]c2ccccc12 | 6.0 | 0.0 | 1.03 | 4.0% | 1.02 | i
COC(=O)c1cc2nc(-c3ccc(OC)cc3)cc(C(F)(F)F)n2n1 | 11.0 | 0.0 | 2.19* | 6.0% | 1.04 | /
COc1ccccc1OCC(=O)NC1CCCCCC1 | 6.0 | 8.0 | 1.1 | 5.0% | 1.01 | i
CCOC(=O)N1CCC(NC(=O)c2ccc3c(c2)sc2nc(-c4ccc(OC)cc4)cn23)CC1 | 11.0 | 9.0 | 3.55* | 7.0% | 1.02 | i
COc1nc(-c2ccccc2)ccc1-c1noc(-c2ccco2)n1 | 5.0 | 3.0 | 1.91 | 7.0% | 1.11 | i
COc1cc(OC)cc(C(=O)N2CCN(Cc3ccccc3C(F)(F)F)CC2)c1 | 50.0* | 0.0 | 1.05 | 17.0% | 1.05 | i
CCC(=O)Nc1c(-c2ccc(OC)cc2)c(=O)c2ccccc2n1C | 6.0 | 8.0 | 3.79* | 7.0% | 1.12 | /
CCCCn1c2nc3ccccc3nc2c2c(=O)n(CCC(C)C)cnc21 | 0.0 | 0.0 | 1.79 | 1.0% | 1.04 | i
CCn1c2c(c3cc(C(=O)O)ccc31)CCCC2=O | 18.0 | 9.0 | 2.57* | 21.0% | 1.19 | +
SMILES | Spn MK inh | Spn PMK inh | Autofluor 339 | NADH enzymes | Abs 340nm | DPM-DC inhibit
CCOc1ccc2cc(C#N)c(SCC(=O)N3CCCC3)nc2c1 | 13.0 | 9.0 | 2.15* | 8.0% | 1.03 | i
COc1cc2c(cc1NC(=O)CSc1nnnn1-c1ccccc1)oc1ccccc12 | 6.0 | 5.0 | 2.17* | 4.0% | 1.04 | i
Cn1c(=O)[nH]c(=O)c2c1nc(N1CCCCCC1)n2CCCSc1nc2ccccc2o1 | 6.0 | 8.0 | 1.02 | 3.0% | 0.99 | i
N#Cc1nc(Cc2ccccc2)oc1N1CCC(C(N)=O)CC1 | 11.0 | 12.0 | 1.05 | 8.0% | 1.02 | i
COc1ccc(CNC(=O)CSc2nnnn2-c2ccc(O)cc2)cc1 | 9.0 | 0.0 | 1.1 | 3.0% | 1.03 | i
O=C(Nc1ccc(N2CCCCC2)cc1)c1cccnc1 | 2.0 | 8.0 | 1.05 | 17.0% | 1.06 | +
COc1ccc(NC(=O)C2CSC3c4ccccc4C(=O)N23)cc1 (stereo not given) | 4.0 | 0.0 | 1.1 | 1.0% | 1.01 | i
